Binding signal data for seven sequences are collected here from publication PMC8384837, “Expanding the binding specificity for RNA recognition by a PUF domain”.

Experiment in all cases: yeast three-hybrid, YBZ-1, SC-Leu-His + 0.5 mM 3-AT, 4 days
Details in all cases: tags: N-Gal4 AD-HA kept; label: inside an RPR1-promoter hybrid RNA with tandem MS2 sites; ssRNA

Assay [1] concerns the target PUM1 PUF domain R5-SGS (Homo sapiens, UniProt Q14671 828-1176, C1007S;R1008G;Q1011S). Put shortly: (§1)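 A centromeric plasmid in strain YBZ-1 co-expressed Pumilio-1 PUF domain libraries, randomized at the three base-contacting residues of each repeat, with matching RNA elements; the strain carries a LexA–MS2 coat fusion and a HIS3 reporter. After four days on SC-Leu (input) or SC-Leu-His + 0.5 mM 3-AT (selection), the repeat regions were PCR-amplified and Illumina-sequenced. The interaction score is the log change in variant frequency from input to selection, using log2 and a pseudocount of 1 where absent.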

The target of assay [2] is PUM1 PUF domain R3-RAH (Homo sapiens, UniProt Q14671 828-1176, C935R;R936A;Q939H). Put shortly:
as §1

Assay [3] addresses T1, PUM1 PUF domain R6-AYM (Homo sapiens, UniProt Q14671 828-1176, N1043A;Q1047M).
T1 sequence: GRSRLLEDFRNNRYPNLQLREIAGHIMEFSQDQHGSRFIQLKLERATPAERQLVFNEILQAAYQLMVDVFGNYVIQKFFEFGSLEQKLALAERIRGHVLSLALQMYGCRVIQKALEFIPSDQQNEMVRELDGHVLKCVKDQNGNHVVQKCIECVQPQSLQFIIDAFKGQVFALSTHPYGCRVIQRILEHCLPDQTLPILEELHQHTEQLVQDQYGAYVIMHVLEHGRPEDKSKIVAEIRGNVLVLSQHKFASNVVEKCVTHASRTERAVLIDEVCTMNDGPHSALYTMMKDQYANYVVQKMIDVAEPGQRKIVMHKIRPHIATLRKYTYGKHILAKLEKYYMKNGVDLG
A digest of the protocol:
as §1

Assay [4] concerns the target PUM1 PUF domain R8-KWH (Homo sapiens, UniProt Q14671 828-1176, N1122K;Y1123W;Q1126H). A digest of the protocol:
as §1

The target of assay [5] is PUM1 PUF domain R3-APM (Homo sapiens, UniProt Q14671 828-1176, C935A;R936P;Q939M). Put shortly:
as §1

Assay [6] concerns the target PUM1 PUF domain R4-CPN (Homo sapiens, UniProt Q14671 828-1176, N971C;H972P;Q975N). A digest of the protocol:
as §1

Assay [7] has as its target PUM1 PUF domain R5-MGR (Homo sapiens, UniProt Q14671 828-1176, C1007M;R1008G;Q1011R). A digest of the protocol: as §1
Assay [8] deals with PUM1 PUF domain R1-MYR (Homo sapiens, UniProt Q14671 828-1176, S863M;R864Y;Q867R). A digest of the protocol: as §1
For assay [9], the target named is T2, PUM1 PUF domain R6-GFE (Homo sapiens, UniProt Q14671 828-1176, N1043G;Y1044F;Q1047E).
T2 sequence: T1 sequence with A216G, Y217F, M220E
Put shortly:
as §1

Positions count from the first letter of the chain named.

With “GGCUAGAACUAGUGGAUCCCCCGGCGCCCGGCGGCUCGAGCCCGGGUAAGUGUGAAUAGUCUGCAUGCCGCCGGGCGCCAUGCCUGCAGGUCGACUCUAGAAAACAUG”, in [1], the binding signal was 2.71 log2 enrichment (interaction score).
As to “GGCUAGAACUAGUGGAUCCCCCGGCGCCCGGCGGCUCGAGCCCGGGUAAGUGUAAUUAGUCUGCAUGCCGCCGGGCGCCAUGCCUGCAGGUCGACUCUAGAAAACAUG”, the binding signal in assay [2] is 3.61 log2 enrichment (interaction score).
For “GGCUAGAACUAGUGGAUCCCCCGGCGCCCGGCGGCUCGAGCCCGGGUAAGUGUAAAUAGUCUGCAUGCCGCCGGGCGCCAUGCCUGCAGGUCGACUCUAGAAAACAUG”, the binding signal in assay [3] was 4.27 log2 enrichment (interaction score); in [4] it was 4.79 log2 enrichment (interaction score); in [5], 2.44 log2 enrichment (interaction score); in [6], 3.19 log2 enrichment (interaction score); in assay [7], 1.08 log2 enrichment (interaction score).
Turning to “GGCUAGAACUAGUGGAUCCCCCGGCGCCCGGCGGCUCGAGCCCGGGUAAGUGUAAAUUGUCUGCAUGCCGCCGGGCGCCAUGCCUGCAGGUCGACUCUAGAAAACAUG”, the binding signal in [8] is 3.58 log2 enrichment (interaction score).
For “GGCUAGAACUAGUGGAUCCCCCGGCGCCCGGCGGCUCGAGCCCGGGUAAGUGUAAAUCGUCUGCAUGCCGCCGGGCGCCAUGCCUGCAGGUCGACUCUAGAAAACAUG”, in assay [8], the binding signal was 3.82 log2 enrichment (interaction score).
In the case of “GGCUAGAACUAGUGGAUCCCCCGGCGCCCGGCGGCUCGAGCCCGGGUAAGUGGAAAUAGUCUGCAUGCCGCCGGGCGCCAUGCCUGCAGGUCGACUCUAGAAAACAUG”, the binding signal in assay [9] is 5.67 log2 enrichment (interaction score).
“GGCUAGAACUAGUGGAUCCCCCGGCGCCCGGCGGCUCGAGCCCGGGUAAGUGUCAAUAGUCUGCAUGCCGCCGGGCGCCAUGCCUGCAGGUCGACUCUAGAAAACAUG”: the binding signal in assay [7] is 3.14 log2 enrichment (interaction score).
